# LYPLA1 inh – LYPLA1 inhibitors, primary screen, counter-screen for PME1 inhibitor project, biochemical, fluorescence polarization, FP-Rh probe ABPP | Acyl-protein thioesterase 1 (Homo sapiens), O75608 | recombinant LYPLA1 | inhibition, % at 5.9 µM | 320,000 compounds, 0.16% hits | AID 2174, 2009;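 active means inhibition above the mean of all tested compounds plus 3 SD, set per campaign, cut at about 14% in these data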;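 further: inhibitors block serine hydrolase probe labeling of LYPLA1 so polarization falls; 0% = enzyme with DMSO and 100% = wells lacking LYPLA1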
# GSTO1 counter – inhibitors of recombinant GSTO1, primary screen, counter-screen for RBBP9 inhibitor project, biochemical, fluorescence polarization | Glutathione S-transferase omega-1 (Homo sapiens), P78417 | activity-based probe fluorescence polarization | inhibition, % at 5.96 µM | 300,000 compounds, 1.1% hits;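 active means inhibition above the campaign mean inhibition plus 3 SD, cut at about 35% in these data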;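 further: 0% = GSTO1-1 with DMSO and 100% = wells lacking GSTO1-1 enzyme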
# Fam108B counter – mouse Fam108B serine hydrolase inhibitors, primary screen, counter-screen for RBBP9 inhibitor project, biochemical, fluorescence polarization; recombinant Fam108B, FP-Rh probe fluorescence polarization; inhibition, % at 9.51 µM; 300,000 compounds, 0.33% hits; AID 1947, 2009;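 active means inhibition above the screen mean inhibition plus 3 SD, computed separately per campaign, cut at about 18% in these data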;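 further: inhibitors lower polarization as less probe binds the enzyme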
# PAD4 inh – human PAD4 inhibitors, primary screen, biochemical, fluorescence polarization, 1536-well format; Protein-arginine deiminase type-4 (Homo sapiens), Q9UM07; recombinant PAD4, RCA probe fluorescence polarization; inhibition, % at 6.36 µM; 330,000 compounds, 0.41% hits; AID 485272, 2010;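 active means percent inhibition above a cutoff equal to the mean of all tested compounds plus 3 SD, cut at about 15% in these data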;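 further: 0% = PAD4 with RCA probe and DMSO and 100% = probe without PAD4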
# PME-1 inh – PME-1 inhibitors via competitive probe labeling, primary screen, biochemical, fluorescence polarization, FP-Rh probe, HTS; AID 2130, 2009; recombinant PME-1; Protein phosphatase methylesterase 1 (Homo sapiens), Q9Y570; inhibition, % at 5.9 µM; 320,000 compounds, 0.53% hits;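 active means inhibition above the campaign mean of all compounds plus 3 SD, cut at about 26% in these data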;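 further: competitive labeling of PME-1 active site by serine hydrolase directed probe; 0% = PME-1 with DMSO and 100% = wells lacking PME-1 enzyme; inhibitors block probe labeling so polarization falls and inhibition rises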
# Target sequence (Q9Y570 whole entry, looked up): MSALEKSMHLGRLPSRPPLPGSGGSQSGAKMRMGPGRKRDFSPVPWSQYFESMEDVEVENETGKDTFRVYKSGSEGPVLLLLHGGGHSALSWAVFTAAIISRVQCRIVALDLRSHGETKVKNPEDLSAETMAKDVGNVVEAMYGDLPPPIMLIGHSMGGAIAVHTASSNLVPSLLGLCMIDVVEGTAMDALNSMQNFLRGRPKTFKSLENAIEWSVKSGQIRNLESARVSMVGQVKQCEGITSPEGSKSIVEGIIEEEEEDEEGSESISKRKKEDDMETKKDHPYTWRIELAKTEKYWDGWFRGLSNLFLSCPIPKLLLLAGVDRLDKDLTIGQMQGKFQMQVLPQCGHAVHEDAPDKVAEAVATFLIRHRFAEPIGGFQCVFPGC
# LYPLA2 counter – LYPLA2 inhibitors, primary screen, counter-screen for PME1 inhibitor project, biochemical, fluorescence polarization, FP-Rh probe ABPP | recombinant LYPLA2 | 320,000 compounds, 0.38% hits | AID 2177, 2009 | inhibition, % at 5.9 µM | Acyl-protein thioesterase 2 (Homo sapiens), O95372;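 active means inhibition above the screen-wide mean plus 3 SD, limit set per campaign, cut at about 26% in these data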;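 further: 0% = LYPLA2 with DMSO and 100% = wells lacking LYPLA2 enzyme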
# Target sequence (O95372 whole entry, looked up): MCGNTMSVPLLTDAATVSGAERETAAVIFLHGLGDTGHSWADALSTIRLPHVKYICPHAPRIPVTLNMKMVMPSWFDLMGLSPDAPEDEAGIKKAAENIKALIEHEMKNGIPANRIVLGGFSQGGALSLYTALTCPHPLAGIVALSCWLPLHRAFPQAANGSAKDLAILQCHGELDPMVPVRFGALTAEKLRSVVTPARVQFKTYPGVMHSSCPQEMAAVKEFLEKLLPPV
# GSTO1 confirm – GSTO1 inhibitor hit confirmation, counter-screen for RBBP9 inhibitor project, biochemical, fluorescence polarization, triplicate | shares compounds with GSTO1 counter | recombinant GSTO1, probe fluorescence polarization | inhibition, % at 5.96 µM | 2,400 compounds, 54% hits | AID 2176, 2009;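 active means inhibition above the primary screen's cutoff, its mean inhibition plus 3 SD, cut at about 35% in these data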;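 further: loss of polarization as inhibitors block binding of rhodamine sulfonate ester activity probe; 0% = GSTO1 with DMSO and 100% = wells lacking GSTO1 enzyme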
# GSTO1 ABPP inh – inhibitors of purified human GSTO1, late-stage follow-up, biochemical, gel ABPP, SE-Rh probe, percent inhibition. inhibition, % at 1 µM. AID 463110, 2010. recombinant GSTO1, gel ABPP SE-Rh probe fluorescence. shares compounds with GSTO1 counter. 130 compounds, 30% hits;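 active means inhibition of the enzyme GSTO1 above about 75%, limit read from the data; inactive means inhibition below that limit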
# * marks the source's active call; other numbers are inactive results; . = not tested or not shown. In the library only some 1.8% were active in any assay of this set; here they are far more common.
SMILES,LYPLA1 inh,GSTO1 counter,Fam108B counter,PAD4 inh,PME-1 inh,LYPLA2 counter,GSTO1 confirm,others
CCOC(=O)Cc1c(C)c2c(O)cc(O)cc2oc1=O,0,59*,1,-3,2,2,0,
COC(=O)CCC(=O)OC1(C)C(=O)C=C2C=C(C3CC3)N(CCc3ccccn3)C=C2C1=O (stereo not given),0,43*,4,10,3,3,17,
O=C(CSc1nc2ccc([N+](=O)[O-])cc2[nH]1)NCCc1ccccc1,-1,7,0,0,4,-1,.,
Cc1cc(C)nc(Nc2ccc(O)cc2)n1,-2,2,-1,1,-4,-4,.,
CSc1cccc(NC(=S)N2CCC(N(C)C3CCCC3)CC2)c1,-2,-2,-4,-10,0,-9,.,
O=c1[nH]c(C2CCN(S(=O)(=O)c3ccc(C(F)(F)F)cc3)CC2)nc2c1nnn2Cc1cccc(F)c1,-3,3,-3,-3,12,1,.,
O=S(=O)(c1ccc(Cl)cc1)N1CCC2(CC1)CO2,1,96*,0,-4,0,-6,106*,GSTO1 ABPP inh=64
O=C(Nc1ccccc1)c1ccc(C(=O)Nc2ccccc2)nc1,0,1,1,-2,1,3,.,
COc1cc(C(=O)NCCCc2ccccc2)cc(OC)c1OC,1,0,-2,-6,1,1,.,
CC1(OC(=O)C2CCCC2)C(=O)C=C2C=C(c3ccsc3)N(Cc3ccc4c(c3)OCO4)C=C2C1=O (stereo not given),-1,12,7,-10,5,-3,.,
CCCCCCN(C(=O)CCl)c1ccccc1,3,83*,0,6,4,1,97*,GSTO1 ABPP inh=83*
COC(=O)c1cc(S(=O)(=O)Nc2ccc(C)cn2)c[nH]1,3,2,1,2,4,11,.,
Cc1ccc(O)c(CNc2cccc3cccnc23)c1,-2,21,5,-5,4,1,.,
Cc1ccc2c(c1)Oc1ccc([N+](=O)[O-])cc1C(=O)N2,-3,5,-4,0,4,5,.,
COC(=O)CCC(=O)OC1(C)C(=O)C=C2C=C(C3CC3)N(CCN3CCOCC3)C=C2C1=O (stereo not given),0,29,0,-2,0,1,.,
O=C(/C=C/c1ccc(Cl)cc1)N1CCN(c2ccc([N+](=O)[O-])c(N3CCOCC3)c2)CC1,6,0,10,-5,3,6,.,
O=C(c1ccc2nc(-c3ccco3)c(-c3ccco3)nc2c1)N1CCN(c2ncccn2)CC1,1,68*,14,-6,16,13,22,
CCc1ccc(NC(=O)Cn2c3[n+](c4c(F)c(F)ccc42)CCCCC3)cc1,-1,77*,0,-3,-4,-4,89*,
O=C(Nc1ccccc1F)c1ccc([N+](=O)[O-])s1,4,44*,-3,1,6,7,12,
O=C(CSc1nnc(-c2ccco2)o1)c1ccc([N+](=O)[O-])cc1,4,47*,2,-10,3,4,24,
Cc1nn(-c2ccccc2)c(Cl)c1CN(C(=O)CCl)c1ccc(Cl)cc1,-1,82*,2,14,-4,-4,93*,GSTO1 ABPP inh=88*
COc1cc(/C=N/NS(=O)(=O)c2ccc(C)c([N+](=O)[O-])c2)cc([N+](=O)[O-])c1O,3,12,-6,-1,2,7,.,
COc1ccc(C(C(=O)NC2CCCCC2)N(C(=O)CCl)c2ccc(Cl)cc2)cc1 (stereo not given),-2,97*,4,3,-5,-3,89*,GSTO1 ABPP inh=91*
CC1Cc2cc(S(=O)(=O)N3CCCCC3C)ccc2N1C(=O)C1CCC1 (stereo not given),1,7,-1,-4,2,2,.,
Cc1ccc(C)c(S(=O)(=O)/N=C2\C=C(NS(=O)(=O)c3ccccc3)C(=O)c3ccccc32)c1,-13,82*,4,-2,5,-20,48*,
SMILES,LYPLA1 inh,GSTO1 counter,Fam108B counter,PAD4 inh,PME-1 inh,LYPLA2 counter,GSTO1 confirm,others
C/C(=N/NC(=O)Cc1cc(=O)[nH][nH]1)c1ccc([N+](=O)[O-])cc1,0,57*,-2,-10,0,-3,6,
O=C(N/C(=C\c1ccc(Cl)cc1)C(=O)N1CCOCC1)c1ccco1,1,6,-1,-2,-3,-2,.,
CC(=O)c1c(C)nc(-c2ccc(Cl)cc2)nc1N=CN(C)C,-3,38*,0,-4,1,-4,16,
COc1ccc(/C=N/NC(=O)c2ccn[nH]2)cc1CSc1ccccn1,1,47*,5,0,-4,15,-5,
CCOC(=O)Cc1csc(NC(=O)NC2(C(F)(F)F)Oc3ccc(Cl)cc3O2)n1 (stereo not given),-4,45*,-2,2,-4,-5,4,
O=C(CCl)Nc1ccccc1C(=O)c1ccccc1,5,82*,-6,2,-3,3,98*,
Cc1cc(C)c(NC(=O)CN2C(=O)NC3(CCCCC3)C2=O)c(Cl)c1,-1,54*,-2,0,-6,-2,33,
CC1(C(=O)Nc2cccc(C(F)(F)F)c2)CO1 (stereo not given),1,68*,-6,0,3,-1,85*,GSTO1 ABPP inh=19
Cc1ccc(-n2c(C(C)C)nc3oc4ccccc4c(=O)c3c2=O)cc1,-4,7,-2,-1,-2,-7,.,
Cc1cc(=O)[nH]c(N=N/C(=N/Nc2ccc(O)cc2)c2ccccc2)n1,3,52*,2,-7,2,0,8,
CC(=O)N1c2ccc(S(=O)(=O)NCC3CCC(C(=O)NCc4ccc(C)o4)CC3)cc2CC1C (stereo not given),2,2,-6,1,5,0,.,
CC1(C)CC(=O)C(C=Nc2ccc(O)cc2)=C(O)C1,-3,38*,0,0,5,4,4,
Oc1cc(O)c2c(c1)O[C@H](c1ccc(O)c(O)c1)[C@H](O)C2,-2,40*,1,-2,2,-1,7,

# Bioassay records as filed in PubChem BioAssay.
